Compounds with a hit are over-represented: about 1.5% of the library has one in this group of screens.
Hsp70 act: switches on Hsp70 transcription; hit rate 0.04% among 200,000; AID 1203; HeLa Hsp70 promoter luciferase reporter, luminescence; scaled: vehicle 0, proteasome-inhibitor control 100%; activation, % at 10 µM;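 active = activation above the mean across all tested compounds plus 3 SD, cutoff set per campaign, cut at about 5.5% in these data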;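 also: 100% = MG132 at 30 µM as the positive control and 0% = DMSO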
S1P4 agonist: agonists of human S1P4 receptor | O95977 | S1P4-expressing cell line, agonist reporter assay | activation, % at 4.98 µM | hit rate 0.35% among 220,000; in the data active = activation above about 11%;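 also: 0% = DMSO vehicle and 100% = reference agonist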
S1P3 antag: antagonists of human S1P3 receptor; Q99500; CHO S1P3 NFAT-BLA reporter, FRET fluorescence, antagonist mode; inhibition, % at 4.98 µM; hit rate 0.27% among 170,000; AID 485;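 active = inhibition above the plate cutoff, the mean inhibition of test wells on that plate plus 3 SD, cut at about 28% in these data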;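 also: cells challenged with S1P at its EC80 of 0.8 µM; blue over green emission ratio from cleaved BLA substrate after 4 h stimulation; 0% = S1P-stimulated wells and 100% = unstimulated DMSO-only wells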
Target sequence (Q99500 whole entry, looked up): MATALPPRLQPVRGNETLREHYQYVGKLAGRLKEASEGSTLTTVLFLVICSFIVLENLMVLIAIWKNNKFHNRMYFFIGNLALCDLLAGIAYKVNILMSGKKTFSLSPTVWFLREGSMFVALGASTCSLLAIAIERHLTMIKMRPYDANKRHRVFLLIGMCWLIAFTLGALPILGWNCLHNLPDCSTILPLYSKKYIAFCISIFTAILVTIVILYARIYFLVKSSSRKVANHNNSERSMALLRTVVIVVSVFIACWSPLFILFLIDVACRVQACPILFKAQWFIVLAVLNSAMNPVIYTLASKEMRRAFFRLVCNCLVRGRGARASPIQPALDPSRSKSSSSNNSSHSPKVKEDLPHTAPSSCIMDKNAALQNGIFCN
INS promoter inh: TRM-6 insulin promoter activity inhibition | AID 1273 | inhibition, % at 2 µM | hit rate 0.9% among 130,000 | TRM-6 cells (human fetal islet line), insulin promoter-eGFP reporter, imaging; reporter expression induced with tamoxifen;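 active = inhibition above the mean plus 3 SD, with well images judged a real hit on visual review, cut at about 60% in these data, passing the limit was not always enough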
Ins promoter up: MIN6 insulin promoter up-regulation; MIN6 insulin promoter-GFP reporter, high-content imaging; stronger effect = higher value; z-score at 5 µM; hit rate 0.3% among 190,000;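 active = z-score above 3 at 5 µM with at least 500 cells counted in the well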
S1P4 antag: blocks the human S1P4 receptor. O95977. inhibition, % at 4.98 µM. hit rate 0.26% among 220,000. S1P4-expressing cells, antagonist mode, reporter read-out; in the data active = inhibition above about 29%;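 also: 0% = wells stimulated with agonist and 100% = vehicle wells without agonist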
* hit, by the source's call.

`Cn1c2ccccc2c(=O)c2c(=O)n(Cc3ccco3)c(-c3ccc(C(C)(C)C)cc3)nc21` gave S1P4 agonist 1, S1P3 antag -3, Ins promoter up -1.1 and S1P4 antag -9.
Screening CCCn1c(SCC(=O)NC2CCCCC2)nnc1-c1ccncc1 returned Hsp70 act 0, S1P4 agonist 1, S1P3 antag -43, INS promoter inh -25, Ins promoter up 3.1* and S1P4 antag -8.
Screening C=CCn1c(=NC(=O)c2cc(-c3cccs3)nc3ccccc23)sc2cc(S(N)(=O)=O)ccc21 returned Hsp70 act 0, S1P4 agonist 2, S1P3 antag -2, INS promoter inh -32, Ins promoter up 9* and S1P4 antag -7.
Screening CCC(CC)NC(=O)c1cccc(NC(=O)C(C)C)c1 returned Hsp70 act 0, S1P4 agonist 1, S1P3 antag -7, INS promoter inh 25, Ins promoter up 0.07 and S1P4 antag 4.
Screening O=C(c1cncc(Br)c1)N1CCc2ccccc2C1 returned Hsp70 act -1, S1P4 agonist 2, INS promoter inh 86*, Ins promoter up 0.84 and S1P4 antag -27.
For COc1cc(NC(=S)NCCN2CCOCC2)cc(OC)c1 the results were Hsp70 act 0, S1P4 agonist 0, S1P3 antag 1, INS promoter inh 64*, Ins promoter up -0.67 and S1P4 antag -7.
`CC(=O)N1CCN(Cc2nc3cc(NC(=O)c4ccccc4)ccc3n2C)CC1` gave Hsp70 act 0, S1P4 agonist 0, INS promoter inh 0, Ins promoter up 3.4* and S1P4 antag -6.
For Cc1ccc(NC(=O)/C=C/c2ccc([N+](=O)[O-])s2)c(C)c1 the results were Hsp70 act 0, S1P4 agonist 0, S1P3 antag -5, INS promoter inh -179, Ins promoter up 13* and S1P4 antag -11.
`O=C(CSc1ccccc1)Nc1cccnc1` gave Hsp70 act 0, S1P4 agonist 0, S1P3 antag 30, INS promoter inh 23, Ins promoter up -0.18 and S1P4 antag -14.
O=C(NCC1CCCO1)c1ccccc1 (stereo not given) was read as Hsp70 act 0, S1P4 agonist -2, INS promoter inh 3, Ins promoter up 0.83 and S1P4 antag -2.
For CCOC(=O)C1(C)/C(=N/Nc2ccc(S(N)(=O)=O)cc2)C(=O)C(=O)N1c1ccccc1 (stereo not given) the results were Hsp70 act 0, S1P4 agonist -1, S1P3 antag -12, INS promoter inh 28, Ins promoter up 0.45 and S1P4 antag 2.
For Cc1ccc(NC(=O)NCCCl)cc1S(=O)(=O)N1CCOCC1 the results were S1P4 agonist 2, S1P3 antag -9, Ins promoter up -0.18 and S1P4 antag 1.
O=C(Nc1ccc2c(c1)OCO2)c1cc(C2CC2)on1 was read as Hsp70 act 0, S1P4 agonist 0, S1P3 antag 40, Ins promoter up 2.1 and S1P4 antag -112.
Screening O=C(/C=C1\C(=O)Nc2ccccc21)/C=C1\C(=O)Nc2ccccc21 returned S1P4 agonist -1, S1P3 antag -6, Ins promoter up -0.29 and S1P4 antag 46*.
For O=C(Nc1ccc(C2CCCCC2)cc1)C1CCCN(c2ncccn2)C1 (stereo not given) the results were S1P3 antag -16 and Ins promoter up 3.8*.
For CC(=O)c1c(COC(=O)c2ccncc2)nc2ccccc2[n+]1[O-] the results were Hsp70 act 1, S1P4 agonist 1, S1P3 antag -20, Ins promoter up 4.2* and S1P4 antag 10.
`O=C(Oc1ccc2c(=O)c(Oc3ccc4ccccc4c3)coc2c1)c1cncc(Br)c1` gave Hsp70 act 0, S1P4 agonist 0, Ins promoter up 0.08 and S1P4 antag -5.
Cc1ccc(S(=O)(=O)C(C#N)c2nc3ccccc3nc2N2CCC(C)CC2)cc1 (stereo not given) was read as Hsp70 act 0, S1P4 agonist -3, S1P3 antag 0, INS promoter inh -7, Ins promoter up 3.8* and S1P4 antag 9.
For S=C(Nc1ccc2cn[nH]c2c1)Nc1ccccc1Cl the results were Hsp70 act 1, S1P4 agonist 1, S1P3 antag -13, INS promoter inh 64*, Ins promoter up 0.71 and S1P4 antag 11.
For COc1cccc(NC(=O)CSCC(=O)Nc2ccccc2)c1 the results were Hsp70 act 0, S1P4 agonist 2, INS promoter inh 4 and S1P4 antag -14.
`O=C(CSc1n[nH]c(-c2ccncc2)n1)c1ccccc1` gave Hsp70 act 0, S1P4 agonist 0, S1P3 antag 72*, Ins promoter up -0.06 and S1P4 antag -16.
For COc1ccc2nc(SCC(=O)Nc3ccc(S(=O)(=O)N4CCCC4)cc3)c(C#N)cc2c1 the results were Hsp70 act -1, S1P4 agonist 0, S1P3 antag 3, INS promoter inh -91, Ins promoter up 3.5* and S1P4 antag -3.
`CC1Oc2ccccc2N(CC(=O)N2CCc3ccccc32)C1=O` (stereo not given) gave Hsp70 act 0, S1P4 agonist 2, S1P3 antag -42, INS promoter inh 38, Ins promoter up 1 and S1P4 antag -6.
`COc1cc(/C=N/NC(=O)CSc2n[nH]c(=O)[nH]c2=O)cc(OC)c1O` gave Hsp70 act 0, S1P4 agonist 0, S1P3 antag 5, INS promoter inh 42, Ins promoter up -0.2 and S1P4 antag -4.
`O=C(O)CCCn1cc(NC(=O)COc2ccc([N+](=O)[O-])cc2)cn1` gave Hsp70 act 0, S1P4 agonist 1, S1P3 antag -11, Ins promoter up -0.07 and S1P4 antag -7.
Screening CC(C)c1nnc(SCC(=O)NCc2ccco2)n1C returned Hsp70 act 0, S1P4 agonist 1, S1P3 antag -3, INS promoter inh 11, Ins promoter up -1.1 and S1P4 antag -1.
Screening O=C(O)/C=C/c1ccc2ccccc2n1 returned Hsp70 act 0, S1P4 agonist 3, INS promoter inh 12, Ins promoter up 1.3 and S1P4 antag -25.
For COC(=O)c1c(C)[nH]c(C)c1C(C)=O the results were S1P4 agonist 1, S1P3 antag -11, Ins promoter up -0.21 and S1P4 antag -10.
`Cc1ccc(C(=O)N2CCOCC2)cc1Cl` gave Hsp70 act 0, S1P4 agonist -1, S1P3 antag -41, INS promoter inh -54, Ins promoter up 0.07 and S1P4 antag -9.
Screening CC(C)(C)n1ncc2c(=O)n(Cc3ccc(Cl)c(Cl)c3)cnc21 returned Hsp70 act 0, S1P4 agonist 0, S1P3 antag 2, INS promoter inh -8, Ins promoter up 1.6 and S1P4 antag 9.
`O=C(/C=C/c1ccc2ccccc2n1)c1cc(Br)ccc1O` gave S1P4 agonist 1, S1P3 antag -13, Ins promoter up 4.4* and S1P4 antag 13.

From PubChem
